According to PubChem BioAssay (NCATS):
Inconclusive results are not listed. Where a call stands in place of a potency, no number is given. Activity calls are given as the source filed them. Calls come from the whole dose curve; as a rule, active = well fitted inhibition curve with a large enough effect; inconclusive = small, poorly fitted or top-dose-only effect; inactive = no such curve, though single readings can be large or run the other way. Non-standard residues stand in square brackets, D forms with d. Residues, ends and D or L forms follow the SMILES beside them. *: point of attachment. Nva = CCC[C@H](N)C(=O)O; Cbz = O=C(OCc1ccccc1)*
Potency is the fitted concentration of half-maximal effect.

Assay: qHTS assay for measurement of the activity of small molecule inhibitors on Zika virus induced Caspase-3 activity in human iPSC derived neural progenitor cells (hNPCs) (AID 1224857); note: nearly all actives have a fitted effect of over 65% in size
Conditions: hNPCs ZIKV-induced caspase-3/7, Caspase-Glo luminescence, 6 h; series mostly up to 45.7 µM
From the text: National Center for Advancing Translational Sciences [NCATS]
Johns Hopkins University School of Medicine
Increase in the Caspase-3 activity indicates an activation of apoptosis cell death pathway caused by Zika virus infection in certain types of neuronal cells including human neural progenitor cells (hNPCs), astrocytes, and astrocytoma cell line (SNB-19). This cell-based caspase-3 activity assay measures the increased caspase-3 activity in the human iPSC derived neural progenitor cells (hNPCs) after a 6-hour Zika virus infection with a luminescence readout. A decrease in the luminescence signal in this assay by small molecule treatment indicates an inhibitory effect of that small molecule on the Zika virus induced caspase-3 activity that may correlate with its effect on reduction of Zika virus caused cell death.
The medium for hNPCs consists of DMEM/F12, N2 supplement (ThermoFisher, Cat.# 17502048), NEAA (ThermoFisher, Cat. # 11140050), 2 ug/ml heparin, 2 uM cyclopamine, and B27 (ThermoFisher, Cat. # 17504044). A Caspase-Glo 3/7 assay kit (catalog number G8092; Promega, Madison, WI) was used to detect caspase-3 activity induced by Zika virus infection in human cells. The reagent mixture was reconstituted as described in the protocol from the manufacturer. Polystyrene tissue culture treated and PDL coated white plates were obtained from Greiner Bio-One (Monroe, NC). Cells were seeded in 384- or 1536-well assay plates and cultured at 37 C with 5% CO2 for 16 to 20 hours. The typical cell seeding density in the 1536-well plate assay is 350 cells/well in 3 ul medium for hNPCs in tissue culture treated plates. Compounds were added to cells and incubated for one hour before addition of ZIKV solution to cells (2 FFU/cell). After incubation at 37 C with 5% CO2 for 6 hours, the reagent mixture of Caspase-Glo 3/7 assay kit was added to each well, followed by incubation at room temperature for 30 minutes. The luminescence intensity of the assay plates was measured using a ViewLux plate reader (PerkinElmer). Data were normalized by using the cell-containing wells without ZIKV as a negative control (0% induction of caspase 3/7 activity) and wells containing ZIKV infected cells (Caspase-3 activity induced) as a positive control (100% induction of caspase 3 activity). The percentage inhibitions of the increased Caspase-3 activity by small molecule inhibitors were then calculated.
For CC1=C(C(=O)Nc2cc3cn[nH]c3cc2F)C(c2ccc(Cl)cc2F)N=C(c2ccnc(Cl)c2)N1 (stereo not given), the Potency was “inactive”.
In the case of CC(Oc1ccc(O)cc1)(P(=O)(O)O)P(=O)(O)O, the Potency is reported as “inactive”.
In the case of O=C(CCCCCCC(=O)Nc1cccnc1)NO, the Potency is reported as “inactive”.
For COc1ccc(C[C@@H](C)[C@@H](C)Cc2ccc(OC)c(OC)c2)cc1OC, the Potency was “inactive”.
In the case of CN[C@H](CC(C)C)C(=O)N[C@H]1C(=O)N[C@@H](CC(N)=O)C(=O)N[C@@H]2C(=O)N[C@H]3C(=O)N[C@H](C(=O)N[C@H](C(=O)O)c4cc(O)cc(O)c4-c4cc3ccc4O)[C@H](O)c3ccc(c(Cl)c3)Oc3cc2cc(c3O[C@@H]2O[C@H](CO)[C@@H](O)[C@H](O)[C@@H]2O[C@H]2C[C@](C)(N)[C@H](O)[C@H](C)O2)Oc2ccc(cc2Cl)[C@H]1O, the Potency is reported as “inactive”.
For Cc1cnc(NC(=O)Nc2cc(Br)c(C)cc2OC[C@@H]2CNCCO2)cn1, the Potency was “inactive”.
For Cc1cnc(Nc2ccc(CN3CCOCC3)cc2)nc1Nc1cccc(S(=O)(=O)NC(C)(C)C)c1, the Potency was “inactive”.
For CN[C@H]1[C@@H](O)[C@@H]2O[C@@H]3O[C@H](C)CC(=O)[C@]3(O)O[C@@H]2[C@@H](NC)[C@H]1O, the Potency was 16.6 µM (active).
For CC(C)c1cnn2c(NCc3ccccc3)cc(NCCCCCCN)nc12, the Potency was “inactive”.
For COc1cc2c(Nc3ccc(Cl)c(Cl)c3F)ncnc2cc1OCC1C[C@@H]2CN(C)C[C@H]2C1, the Potency was “inactive”.
With COc1cc(OC)c(C=CS(=O)(=O)Cc2ccc(OC)c(NCC(=O)O)c2)c(OC)c1 the Potency was “inactive”.
With Cc1cc(Nc2ncc3c(n2)N(C)C(=O)N(c2cc(NC(=O)c4cccc(C(F)(F)F)c4)ccc2C)C3)n(C)n1 the Potency was “inactive”.
In the case of O=C(O)C(=O)Nc1cccc(C2=NN=N[N]2)c1, the Potency is reported as “inactive”.
With CCN1CCN(C(=O)N[C@H](C(=O)N[C@@H]2C(=O)N3C(C(=O)O)=C(CSc4nnnn4C)CS[C@@H]23)c2ccc(O)cc2)C(=O)C1=O the Potency was “inactive”.
For CCC[C@@H](C=O)NC(=O)[C@H](CC(C)C)NC(=O)[C@H](CC(C)C)NC(=O)OCc1ccccc1 (Cbz-Leu-Leu-[Nva]-aldehyde), the Potency was “inactive”.
With COC(=O)[C@@H]1CC2=CC(=O)CC[C@]2(C)[C@@]23O[C@@H]2C[C@@]2(C)[C@H](CC[C@@]24CCC(=O)O4)[C@@H]13 the Potency was “inactive”.
With O=C(CN1C(=O)C2(CCCC2)NC[C@H]1c1cc(F)cc(F)c1)Nc1ccc2c(c1)C[C@@]1(C2)C(=O)Nc2ncccc21 the Potency was “inactive”.
For CC(=O)N[C@H]1[C@@H]([C@H](O)[C@H](O)CO)OC(C(=O)O)=C[C@@H]1N=C(N)N, the Potency was “inactive”.
In the case of O=C(O)C[C@H](O)C[C@H](O)C=Cc1c(C2CC2)nc2ccccc2c1-c1ccc(F)cc1, the Potency is reported as “inactive”.
With CCN(CC)CCCCNc1ncc2c(n1)N(C)C(=O)N(c1c(Cl)c(OC)cc(OC)c1Cl)C2 the Potency was “inactive”.
In the case of OCCN1C[C@H](O)[C@@H](O)[C@H](O)[C@@H]1CO, the Potency is reported as “inactive”.
For COc1ccc(Nc2cc(-c3cnc(N)nc3)nc(N3CCOCC3)n2)cn1, the Potency was “inactive”.
With CC(C)[C@H](CO)Nc1nc(Nc2cccc(Cl)c2)c2ncn(C(C)C)c2n1 the Potency was “inactive”.
For COC1=C(OC)C(=O)C(CC=C(C)CCC=C(C)CCC=C(C)CCC=C(C)CCC=C(C)CCC=C(C)CCC=C(C)CCC=C(C)CCC=C(C)CCC=C(C)C)=C(C)C1=O, the Potency was “inactive”.
With c1ccc2c(Oc3nc(Nc4ccc(N5CCOCC5)cc4)c4ncn(C5CCCCC5)c4n3)cccc2c1 the Potency was “inactive”.
With CNC(=O)c1ccc(Nc2cc(Nc3ccccc3S(=O)(=O)C(C)C)c3cc[nH]c3n2)nc1 the Potency was “inactive”.
With C=CC(=O)Nc1cc(NC(=O)c2ccc(C)c(NC(=O)c3ccno3)c2)cc(C(F)(F)F)c1 the Potency was “inactive”.
With CC(=O)NCC(=O)N1[C@H]2CC[C@H]1c1cc(Nc3ncc(C(F)(F)F)c(NC4CCC4)n3)ccc12 the Potency was “inactive”.
With CC1(C)CC(O)CC(C)(C)N1[O] the Potency was “inactive”.
In the case of CC(C)(N)c1ccc(-c2nc3ccccc3nc2-c2ccccc2)cc1, the Potency is reported as “inactive”.
In the case of O=C(NCc1ccccc1)[C@H](Cc1ccccc1)NC(=O)[C@@H]1O[C@@H]1C(=O)NCCc1ccc(O)cc1, the Potency is reported as “inactive”.
With C=C(C)[C@@H]1CC[C@]2(C)CC[C@]3(C)[C@H](CC[C@@H]4[C@@]5(C)CC[C@H](O)C(C)(C)[C@H]5CC[C@]43C)[C@@H]12 the Potency was “inactive”.
In the case of Nc1nc(=O)n([C@H]2C[C@H](O)[C@@H](CO)O2)cc1F, the Potency is reported as “inactive”.
With CCc1cnn2c(NCc3ccc[n+]([O-])c3)cc(N3CCCC[C@@H]3CCO)nc12 the Potency was “inactive”.
For CCNC(=O)Nc1ccc(-c2nc3c(c(N4CCOC[C@H]4C)n2)CCN(C2COC2)C3)cc1, the Potency was “inactive”.
For CCCNC(=O)[C@H]1O[C@H]1C(=O)N[C@H](C(=O)N1CCC[C@@H]1C(=O)OC)C(C)CC (stereo not given in full), the Potency was “inactive”.
For Cn1cc(C=CC(=O)c2cccc(F)c2)cc1C=CC(=O)NO, the Potency was “inactive”.
In the case of CC1(C)[C@H](O[C@H]2O[C@H](C(=O)O)[C@@H](O)[C@H](O)[C@H]2O[C@@H]2O[C@H](C(=O)O)[C@@H](O)[C@H](O)[C@H]2O)CC[C@@]2(C)[C@H]1CC[C@]1(C)[C@H]2C(=O)C=C2[C@H]3C[C@@](C)(C(=O)O)CC[C@]3(C)CC[C@]21C, the Potency is reported as “inactive”.
With C#CCC(Cc1cnc2nc(N)nc(N)c2n1)c1ccc(C(=O)N[C@@H](CCC(=O)O)C(=O)O)cc1 (stereo not given in full) the Potency was “inactive”.
For CCCCC(=O)O[C@]1(C(=O)CO)[C@@H](C)C[C@H]2[C@@H]3CCC4=CC(=O)C=C[C@]4(C)[C@@]3(F)[C@@H](O)C[C@@]21C, the Potency was “inactive”.
